Among all 96,000 compounds or so, about 20,000 (21%) were called active. Only a sample is shown. Unmarked numbers belong to inactive results.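 The calls were made as follows: active = CYP2C19 inhibition above a set limit at 5 µM in the primary screen (cut at about 50% in these data); inactive = the rest.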

Chain of Cytochrome P450 2C19 (Homo sapiens) (P33261 whole entry, looked up): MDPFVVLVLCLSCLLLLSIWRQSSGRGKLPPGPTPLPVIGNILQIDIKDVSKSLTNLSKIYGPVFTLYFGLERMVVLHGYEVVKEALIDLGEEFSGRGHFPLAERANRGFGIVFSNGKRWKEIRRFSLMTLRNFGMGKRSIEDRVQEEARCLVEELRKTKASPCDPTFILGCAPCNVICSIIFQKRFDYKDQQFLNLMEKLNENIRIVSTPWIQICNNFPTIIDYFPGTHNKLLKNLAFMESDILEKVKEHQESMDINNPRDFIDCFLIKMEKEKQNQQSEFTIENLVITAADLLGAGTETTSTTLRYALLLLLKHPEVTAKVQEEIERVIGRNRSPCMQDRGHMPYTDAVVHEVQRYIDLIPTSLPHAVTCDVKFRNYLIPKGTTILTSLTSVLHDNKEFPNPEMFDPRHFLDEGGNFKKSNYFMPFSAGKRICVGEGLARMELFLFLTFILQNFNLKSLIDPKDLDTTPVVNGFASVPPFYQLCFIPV

This test concerns the target Cytochrome P450 2C19 (Homo sapiens) (UniProt P33261). Description: blockers of cytochrome P450 2C19 activity – biochemical, luminescence, ADME assay, primary screen (AID 778).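 Also: plate controls were negative control wells for no effect and 2.5 mM tranylcypromine positive control for full effect.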 The following applies: CYP2C19 Supersomes, luciferin-H EGE luminescence, 30 min; at 5 µM; hits give high values.
Take `COc1ccccc1N1CCN(C(=O)CSc2nnc(-c3ccoc3C)o2)CC1`: the inhibition is 17.4%.
Then `COC(=O)Nc1c(C)n(C)n(-c2ccccc2)c1=O`, with -13.8%; and `CCOC(=O)Cn1c(-c2cccnc2Cl)nc2ccccc21`, with -2%.
Then `NS(=O)(=O)c1cccnc1Nc1cccc(Cl)c1`, with 40.5%; and `CC(=O)C1C(c2cccc(Oc3ccccc3)c2)NC(=O)NC1(O)C(F)(F)F` (centres undefined), with 24.4%.
Then `COc1ccc2[nH]c(=O)c(CN(CC3CCCO3)C(=O)Nc3ccccc3)cc2c1` (centres undefined), with 32.6%; and `COC(=O)c1cc(NC(=O)CC2C(=O)NCCN2C(=O)c2ccc(F)cc2)cc(C(=O)OC)c1` (centres undefined), with 8.6%; and `COC(=O)c1cc(NC(=O)CN2CCC(C(N)=O)(N3CCCCC3)CC2)cc(C(=O)OC)c1`, with 14.3%.
As for `CCCCOC(=O)Cn1c(=N)n(CCN(CC)CC)c2ccccc21`, the inhibition is -29.6%.
As for `Cc1ccnc(N2C(=O)c3ccccc3C2Nc2ccc3c(c2)OCCO3)c1` (centres undefined), the figure is 93.2% (active).
For the compound `O=C(N1CCOCC1)N(Cc1ccccc1)c1ccccn1`, the inhibition was 31.3%.
For the compound `COc1ccc(S(=O)(=O)N2CCCC(C(=O)N3CCN(C)CC3)C2)cc1C` (centres undefined), the inhibition was 30%.
With `NC(=O)C1(N2CCCCC2)CCN(C(=S)Nc2ccc(Cl)cc2)CC1`, the inhibition was 70.7% (active).
Then `O=C(c1cccc(C(=O)N2CCc3ccccc32)n1)N1CCc2ccccc21`, with 12.3%.
In the case of `CCN(CC)C(=O)CSc1nnc(-c2ccc(S(=O)(=O)NCc3ccccc3Cl)cc2)o1`, the inhibition was 65.4% (active).
As for `COc1ccc(C(=O)Cc2cnn(-c3ccccc3)c2)c(O)c1`, the figure is 24.9%; as for `COc1ccc(C(=O)Nc2cc(C)ccc2NC(=O)COc2ccccc2)cc1`, 17%.
In the case of `COc1ccc(N2C(=O)C3CCCN3C2c2cc(OC)c(OC)cc2OC)cc1` (centres undefined), the inhibition is -12.2%.
Then `O=c1oc2cc(O)ccc2cc1-c1ccc(F)cc1`, with 32.1%; and `CCN(CC)CCCNC(=O)c1cc(-c2cccc(Cl)c2)on1`, with -2.7%.
As for `CCC(C(=O)NCc1ccc(OC)cc1)n1nc(C)n2c(cc3occc32)c1=O` (centres undefined), the figure is 58.8% (active); as for `COc1ccc(NC(=O)C2CCCN(S(=O)(=O)c3cccc4cccnc34)C2)cc1` (centres undefined), 17.5%.
Then `CCN1CC=C2C(C#N)=C(N)C(C#N)(C#N)[C@H](c3ccoc3)[C@H]2C1`, with 7.1%; and `CCOC(=O)c1[nH]cnc1C(=O)NC1CCCCC1`, with 18.3%.
On to `Cc1c(C(=O)N2CCOCC2)[nH]c2ccc(OCc3ccccc3)cc12`, for which the inhibition was 43.3%.
For `COc1ccc(Cl)cc1NC(=O)C1CC(=O)N(c2ccc(F)cc2)C1` (centres undefined), the inhibition is 74.3% (active).
Turning to `COc1ccc(-n2nnnc2SCC(=O)Nc2ccccc2)cc1`, the inhibition is 48.1%.
As for `CCOc1ccc(NC(=O)N2CC=C(n3c(=O)[nH]c4ccccc43)CC2)cc1`, the figure is 11.1%; as for `CSc1nc(O)c(Cc2ccccc2)c(=O)[nH]1`, 26.1%; as for `CC(C)Cc1oc(C(=O)O)cc1CN`, 4.2%.
With `Cc1ccccc1CSc1nnc(-c2ccccn2)n1N`, the inhibition was 43.6%.
As for `Cc1nc(SCC(=O)Nc2cc(C)on2)c2c(C)c(C)sc2n1`, the figure is 9.2%; as for `C=CCOc1ccc(Cl)cc1CNCCCN1CCOCC1`, 5.8%.
As for `O=C(Nc1ccc(-c2nnc(-c3ccccc3)o2)cc1)C1CCCO1` (centres undefined), the figure is 17.1%; as for `O=C1Cc2ccccc2Sc2ccc(Cl)cc21`, 58.3% (active).
With `O=C(CC1Oc2ccccc2NC1=O)NCCCN1CCN(Cc2ccccc2)CC1` (centres undefined), the inhibition is -1.2%.
As for `CCC(C)(C)n1nnnc1C(c1cccs1)N1CCN(Cc2ccccc2)CC1` (centres undefined), the figure is 61.8% (active); as for `O=C(Nc1nccs1)C1CCN(S(=O)(=O)c2ccc(Cl)c(C(F)(F)F)c2)CC1`, 36.3%; as for `COc1ccc([N+](=O)[O-])cc1C1NN=C(c2cccc3ccccc23)S1` (centres undefined), 32.4%.
Then `CCN1CCCC1CNC(=O)c1cc2c(=O)n(C)c3ccccc3c2n1C` (centres undefined), with -9.3%; and `O=S(=O)(Nc1ccc2nc(-c3ccco3)[nH]c2c1)c1ccccc1`, with 92.4% (active).
Regarding `Cc1ccc(C(c2nnnn2CS(=O)(=O)c2ccc(C)cc2)N2CCC(C)CC2)cc1` (centres undefined), the inhibition is 3.8%.
Turning to `CCOC(=O)CSc1nnc(NC(=O)c2cccc(S(=O)(=O)N3CCCCC3)c2)s1`, the inhibition is 7.4%.
As for `CC12C(=O)N(n3cnnc3)C(=O)C1C1C=CC2C1` (centres undefined), the inhibition was -13.7%.
On to `Cc1cc(C)cc(OCc2nnc(SCC(=O)Nc3ccccc3)o2)c1`, for which the inhibition was 2.4%.
Then `Cc1ccc(-n2c(C)cc(/C=C(\C#N)C(=O)NCC3CCCO3)c2C)cc1` (centres undefined), with 31.5%; and `Cc1ccc(NC(=O)Cn2nc(C)c3ccccc3c2=O)c(C)c1`, with 56.1% (active); and `COC(=O)c1cc(S(=O)(=O)NC2CCN(Cc3ccccc3)CC2)cn1C`, with 0.8%.
Then `Cc1cc(NC(=O)CN2CCCC(C)C2)n(-c2nc3ccccc3s2)n1` (centres undefined), with -3.6%.
Then `CCCC(=O)C1=C(N(C)c2ccccc2)CC(C)(C)C(C(=O)OC)C1=O` (centres undefined), with 14.5%.
`Clc1ccc(-c2cc(COc3ccccc3)no2)cc1Cl`: the inhibition is 10.4%.
Then `CCOC(=O)C1=C(CN2CCc3ccccc32)NC(=O)NC1c1cccc([N+](=O)[O-])c1` (centres undefined), with 63.5% (active).
For `Cn1c(Cc2cccc3ccccc23)nnc1SCC(=O)N1CCN(c2cccc(Cl)c2)CC1`, the inhibition was 12%.
As for `Cc1ccc(NC(=O)C2CC(c3ccc(F)cc3)=NO2)cc1` (centres undefined), the figure is 28.2%; as for `COc1ccc(N/N=C2/CCCCC2=O)cc1`, 3.1%.
With `CCCCc1cc(=O)oc2cc(C)cc(OCc3nn[nH]n3)c12`, the inhibition is 11.2%.
Then `COc1ccc(CNc2ccc3c(c2)CCC3)cc1OC`, with 49.8%.
On to `COC(=O)c1c(-c2ccc(C)cc2)csc1N`, for which the inhibition is 24.4%.
Then `O=C(Nc1ccccc1)c1nnsc1S(=O)(=O)c1ccc(Cl)cc1`, with 19.5%.
Then `Cc1noc(C)c1S(=O)(=O)N1CCCC(C(=O)Nc2nccs2)C1` (centres undefined), with 78.8% (active); and `COC(=O)Cc1nc2ccccc2[nH]1`, with 3%.
Take `CCOC(=O)CCCNC(=O)CN1C(=O)NC(CCc2ccccc2)C1=O` (centres undefined): the inhibition is -2.6%.
In the case of `O=C(Nc1ccccc1N1CCN(c2ccccc2)CC1)c1cccc(F)c1`, the inhibition is 79.2% (active).
For `CN(C)CCCn1c(N)c(C#N)c2nc(C#N)c(C#N)nc21`, the inhibition was -1.9%.
Take `Cc1c(-c2ccccc2)cn2c1-c1ccc(C)n1CC2`: the inhibition was 1.7%.
On to `Cc1ccc(C2=NN(C)c3nc4ccccc4n3C2)cc1`, for which the inhibition was 12.8%.
Then `N#Cc1nc(-c2ccc(OCc3ccccc3)cc2)oc1NCCCN1CCOCC1`, with 7.4%; and `CN(C)c1ccc(NC(=S)N(CCc2ccccc2)C2CC(=O)N(c3c(Cl)cccc3Cl)C2=O)cc1` (centres undefined), with 13.4%; and `c1ccc(CCc2nc(-c3ccncc3)no2)cc1`, with 97.5% (active).
As for `Cn1c(CN2CCOCC2)nc2cc(NC(=O)c3ccc(Cl)cc3)ccc21`, the figure is 4.8%; as for `Cc1ccc(S(=O)(=O)/N=C(\CN2CCOCC2)N2CCOCC2)cc1`, -1.3%; as for `Cc1nc([N+](=O)[O-])nn1C12CC3CC(CC(Br)(C3)C1)C2`, 15.2%.
For the compound `Cc1cc(C)c2c(-n3cccc3)c(C(=O)NNS(=O)(=O)c3ccc(F)cc3)sc2n1`, the inhibition is 31%.
`CCn1c(NC(=O)c2ccccc2)c(-c2cccs2)c(=O)c2ccccc21`: the inhibition is -4.5%.
As for `CC(C)Cc1ccc(S(=O)(=O)N2CCN(C(=O)c3ccco3)CC2)cc1`, the figure is 28.1%.
As for `CCCOc1ccc2c3c(c(=O)oc2c1OCCC)CCC3`, the figure is 49.9%; as for `CCOc1ccc(S(=O)(=O)n2ccnc2)c2ccccc12`, 66.5% (active); as for `COc1ccc(-n2c(C)nc3c(cnn3-c3ccccc3)c2=O)cc1`, 14.9%.
As for `COc1cc(/C=N\NC(=O)CNC(=O)c2cccc([N+](=O)[O-])c2)ccc1O`, the inhibition is 23%.
As for `CN(CC#CCC(c1ccccc1)c1ccccc1)C(C)(C)C`, the figure is 46.1%; as for `O=c1c2ccccc2nnn1CSc1nc2sc3c(c2c(=O)n1CC1CCCO1)CCC3` (centres undefined), 56.4% (active); as for `CC(C)CC[n+]1ccn(C2=C([O-])c3ccccc3C(=O)/C2=N\S(=O)(=O)c2ccccc2)c1`, 7.8%.
Turning to `COc1ccccc1NC(=S)NC(=O)C(C)C`, the inhibition was 16.5%.
Then `O=C(/C=C/c1cc2c(cc1Br)OCO2)NCc1ccc(Cl)cc1`, with -11.1%; and `CCOC(=O)c1sc(NC(=O)C(CC)Sc2nccn2C)nc1C` (centres undefined), with 28%.
Then `O=C(c1cccs1)N1CCN(Cc2ccc3c(c2)OCO3)CC1`, with 56.9% (active); and `C=CCn1c(C)cc(C(=O)CN2C(=O)c3ccccc3C2=O)c1C`, with 2.9%.
Then `CC(C)(C)n1nnc(CCc2nnn(C(C)(C)C)n2)n1`, with 34.7%.
With `Cc1ccc(SC(=O)COc2ccc(C)c(C)c2)cc1`, the inhibition is 1.6%.
As for `COc1cccc(NC(=O)Cc2ccc(C)cc2)c1`, the figure is 57.1% (active); as for `O=C(Nc1ncc2c(n1)CC(c1ccco1)CC2=O)c1ccc(Cl)cc1` (centres undefined), 28.4%; as for `CCOc1cc(C2C(C(=O)OC)=CN(C3CCCC3)C=C2C(=O)OC)cc(Br)c1O`, -1.9%.
Take `O=C1NC(Nc2nc3ccccc3s2)(C(F)(F)F)C(=O)N1C1CCCCC1` (centres undefined): the inhibition is 68.9% (active).
For the compound `CCS(=O)(=O)N1CCC(C(=O)N2CCN(c3ccccc3)CC2)CC1`, the inhibition was -1%.
As for `COc1ccc(NC(=O)Nc2ccc3nc(C)c(C)nc3c2)cc1`, the figure is 3.2%; as for `CCc1nc2oc3ccccc3c(=O)c2c(=O)n1Cc1ccc(OC)cc1`, -0.6%.
Take `CCC(C)n1c(-c2cc(OC)c(OC)c(OC)c2)nc2nc3ccccc3nc21` (centres undefined): the inhibition was 92.6% (active).
Then `CC1(C)Oc2ccc(C(=O)N3CCOCC3)cc2N(CC(=O)Nc2ccccc2)C1=O`, with 30.3%.
Then `CCOC(=O)CCc1c(C)c(C#N)c2[nH]c3ccccc3n2c1=O`, with 27.1%.

For orientation: inhibition means the relative decrease from the control value, in per cent.

The values are drawn from PubChem BioAssay AID778 (Sanford-Burnham Center for Chemical Genomics, 2007).
